MCL1 BIM primary: MCL1-BIM-BH3 interaction inhibition (human) | GST-MCL1 / FITC-Bim-BH3 fluorescence polarization | 0.68% of 320,000 active | Q07820 | inhibition, % at 10.9 µM;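 active = inhibition above the mean inhibition of all tested compounds plus 3 SD, set per campaign, cut at about 40% in these data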;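 also: higher means more loss of mP so more displacement of Bim peptide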
Target sequence (Q07820 whole entry, looked up): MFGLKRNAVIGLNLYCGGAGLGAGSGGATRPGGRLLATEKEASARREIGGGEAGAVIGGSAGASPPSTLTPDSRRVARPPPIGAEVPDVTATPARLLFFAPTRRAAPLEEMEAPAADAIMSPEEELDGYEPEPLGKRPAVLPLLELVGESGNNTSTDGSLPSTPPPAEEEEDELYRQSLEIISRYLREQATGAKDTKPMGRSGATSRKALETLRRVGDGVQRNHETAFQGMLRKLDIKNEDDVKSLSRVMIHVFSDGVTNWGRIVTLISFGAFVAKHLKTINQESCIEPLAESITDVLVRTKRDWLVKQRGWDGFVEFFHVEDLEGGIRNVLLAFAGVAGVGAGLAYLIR
Mcl1-Noxa inh: disrupts binding of human Mcl-1 to Noxa peptide. Q07820. TR-FRET Mcl-1/Noxa peptide binding, 2 h. inhibition, % at 21.7 µM. 1.5% of 220,000 active. AID 1022;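 active = compounds that cut the protein-peptide binding signal by more than 50% relative to plate controls in a single-dose test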;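 also: His-tagged Mcl-1 with rhodamine Noxa BH3 peptide and terbium anti-His antibody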
GLD-1 TGE inh: GLD-1-TGE RNA interaction inhibition (C. elegans); 0.44% of 320,000 active; purified GLD-1 + fluorescein TGE RNA, fluorescence polarization; Q17339; AID 2280; inhibition, % at 5.96 µM;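 active = percent inhibition above a per-plate cutoff, the plate mean of test compounds plus 3 SD, cut at about 30% in these data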
Bcl-xL primary: Bcl-xL (human) inhibition | AID 2129 | inhibition, % at 10.9 µM | GST-Bcl-xL / FITC-Bim BH3 peptide fluorescence polarization | 0.7% of 320,000 active | Q07817;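 active = inhibition above the mean of all tested compounds plus 3 SD, cutoff set per campaign, cut at about 30% in these data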;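 also: inhibitors lower millipolarization by displacing the labeled peptide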
Target sequence (Q07817 whole entry, looked up): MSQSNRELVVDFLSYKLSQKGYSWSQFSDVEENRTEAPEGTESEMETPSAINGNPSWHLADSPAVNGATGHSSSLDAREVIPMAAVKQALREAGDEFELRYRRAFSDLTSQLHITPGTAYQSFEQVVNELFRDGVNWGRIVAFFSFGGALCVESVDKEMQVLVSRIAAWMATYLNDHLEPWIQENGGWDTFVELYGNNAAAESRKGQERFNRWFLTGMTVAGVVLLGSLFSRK
Bim-Mcl-1: disrupts Bim peptide binding to human Mcl-1; inhibition, % at 10 µM; 0.1% of 190,000 active; Q07820; Bead-based flow cytometry, Bim peptide-Mcl-1 binding; in the data active = inhibition above about 40%
Mcl1 Bid PPI: disrupts binding of human Mcl-1 to Bid peptide | 0.97% of 220,000 active | TR-FRET Mcl-1/Bid-Dy647 peptide binding, 1536-well | AID 1021 | Q07820 | inhibition, % at 21.7 µM;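 active = compounds that cut the binding signal by more than half at the single screening dose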;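 also: His-tagged Mcl-1 with europium anti-His antibody binding Bid BH3 peptide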
Hits are given with their value; i = inactive; nt = no result shown. In the library only some 2.3% were active in any assay of this set; here they are far more common.

SMILES | MCL1 BIM primary | Mcl1-Noxa inh | GLD-1 TGE inh | Bcl-xL primary | Bim-Mcl-1 | Mcl1 Bid PPI
O=C(OC1CCCCC1)c1ccc2c(c1)C1C=CCC1C(C(=O)O)N2 (stereo not given) | nt | 107.8 | nt | nt | i | 98.2
CC(CCc1ccccc1)NC(=O)CN1CCSc2ccccc21 (stereo not given) | i | i | i | i | i | i
COc1ccc(/C=N/NC(=O)c2ccc(CN3C(=O)c4cccc5cccc3c45)cc2)cc1O | i | 61 | i | i | i | i
O=C(Nc1cccc(-c2ccc(F)cc2)c1)C1CCCN(Cc2cccnc2)C1 (stereo not given) | i | nt | i | i | nt | nt
O=C(Nc1cccc(C(=O)O)c1)/C(=C\c1ccccc1)NC(=O)c1cccc2ccccc12 | i | i | i | i | i | i
CN1CCCN(C(=O)c2cc(-c3cccc4ccccc34)nc3ccccc23)CC1 | i | i | i | i | nt | i
N#CC1=C(N)N(c2ccc(F)cc2)C2=C(C1c1ccc(O)cc1)S(=O)(=O)CC2 (stereo not given) | nt | 90 | nt | nt | i | i
COc1ccc(C(=O)N=c2c(C#N)cc3c(=O)n4cccc(C)c4nc3n2Cc2ccco2)cc1 | nt | 76.5 | nt | nt | i | i
O=C(Cn1cc(SCc2ccc(Cl)cc2)c2ccccc21)N1CCOCC1 | i | i | i | i | i | 52
CC1=NN(c2ccccc2)C(=O)/C1=C\c1cn(-c2ccccc2)nc1C | i | i | i | i | i | 68.2
O=C(NCC1CCCO1)C1CCN(C2CCN(C3CCCCCC3)CC2)CC1 (stereo not given) | i | i | i | i | i | i
Cn1ccnc1C(O)c1ccccc1 (stereo not given) | i | i | i | i | i | i
CSC1=NSC2=NC(=O)/C(=C/c3coc4ccccc4c3=O)C(=N)N12 | 52 | i | i | 44 | i | i
CCCOc1ccc(-c2c(C(=O)N/N=C(\C)c3cccnc3)nnn2-c2nonc2N)cc1 | i | nt | i | i | nt | nt
O=C(NC(=S)N1CCN(Cc2ccccc2)CC1)c1ccco1 | i | i | i | i | i | i
CC(C)(C)c1cc(C(c2cccnc2)N2CCN(CCO)CC2)cc(C(C)(C)C)c1O (stereo not given) | i | i | i | i | i | 54.9
O=C1OCCN1C(=O)[C@H]1[C@H](c2ccc(F)cc2)C(c2ccc(F)cc2)=NN1c1ccc(Br)cc1 | i | i | i | i | i | i
COc1cc(/C=N/NC(=O)c2cccc([N+](=O)[O-])c2)ccc1OCc1ccccc1 | i | i | i | i | i | i
Oc1nc(Nc2ccc(F)cc2)sc1/C=C1\C=Nc2ccccc21 | i | 102 | i | i | nt | i
COCCNC(=O)CN1C(=O)NC2(CCCc3cc(OC)ccc32)C1=O (stereo not given) | i | nt | i | i | nt | nt
CCc1cc2c(=O)c(-c3nc4ccccc4n3C)c(C)oc2c(CN(CC)CC)c1O | i | i | i | i | i | i
N#C/C(=C\c1cccnc1)C(=O)Nc1ccccc1[N+](=O)[O-] | i | nt | i | 34.1 | nt | nt
CC(C)(C)CC(=O)Nc1ccc(S(=O)(=O)NC2=NCCCCC2)cc1 | nt | nt | i | nt | nt | nt
O=C1/C(=C/c2ccc([N+](=O)[O-])cc2)C=C(c2ccccc2)N1c1ccc(O)cc1 | i | 60 | i | i | i | i
COc1cc(NS(=O)(=O)c2ccc(NC(=S)NC(=O)/C=C/c3ccc(OC)c(OC)c3)cc2)ncn1 | i | 59.1 | i | i | i | i
SMILES | MCL1 BIM primary | Mcl1-Noxa inh | GLD-1 TGE inh | Bcl-xL primary | Bim-Mcl-1 | Mcl1 Bid PPI
NNC(=O)c1oc2nc(-c3ccco3)cc(-c3ccco3)c2c1N | i | 61.6 | i | i | nt | i
O=C(O)CCCC(=O)Nc1cccc(C(=O)Nc2ccccc2C(=O)O)c1 | i | i | i | i | i | 82
O=C(NCCc1nc2ccc(Cl)cc2[nH]1)C1CCC(=O)N(Cc2cccc(F)c2)C1 (stereo not given) | i | nt | i | i | nt | nt
COc1ccc(/C=N/NC(=O)c2ccncc2)cc1[N+](=O)[O-] | i | i | i | i | i | i
NC(=O)c1ccsc1NC(=O)CSc1nnc(Nc2ccccc2)s1 | i | 69 | i | i | i | i
NC(=O)NCCCC(=O)NCC(c1ccccc1Cl)c1c[nH]c2ccccc12 (stereo not given) | i | nt | i | i | nt | nt
Cc1ccc(NC2CCCN(C(=O)c3cccc4nccnc34)C2)cc1C (stereo not given) | i | nt | i | i | nt | nt
COc1ccc(C(=O)N(Cc2ccco2)Cc2cccs2)c(O)c1 | i | i | i | i | i | i
COc1ccc([N+](=O)[O-])cc1NC(=O)CSc1nccc(C)n1 | i | 57.1 | i | i | i | i
Cc1ccc(-c2cn3nc(-c4ccccc4)c(-c4ccccc4)nc3n2)cc1 | i | i | 34.2 | i | nt | i
CC(C)(C)c1ccc(C(=O)c2cn[nH]c2-c2ccccc2O)cc1 | i | nt | i | i | nt | nt
CSc1nc(C)cc(OCC(=O)n2nc(C)cc2C)n1 | i | i | i | i | i | 99
CNC(=S)N1N=C(c2ccc(Br)cc2)CC1c1ccc(Br)cc1 (stereo not given) | i | i | i | i | i | i
O=C(N/C(=C\c1ccco1)C(=O)N1CCOCC1)c1ccco1 | i | i | i | 33 | i | i
CSc1ccccc1NC(=O)CN(C)CC(=O)Nc1ccc(N2CCOCC2)cc1 | i | i | i | i | 48 | i
COc1cc(CNc2ncnc3c2[nH]c2ccc(C)cc23)cc(OC)c1 | i | i | i | i | nt | i
CSc1c(CC(=O)Nc2ccccc2C(F)(F)F)n(Cc2ccccc2)c2ccccc12 | i | i | i | i | i | 58
COc1ccc(NC(=O)CSc2nccn2Cc2ccccc2)c(OC)c1 | i | nt | i | i | nt | nt
CCOC(=O)[C@@H]1[C@H]2COc3ccccc3[C@H]2N2C(=O)N(c3ccccc3)C(=O)[C@]12C | i | nt | i | i | nt | nt
O=C(COC(=O)c1ccco1)Nc1nc2c(F)c(F)c(F)cc2s1 | i | nt | i | i | nt | nt
CNC(=O)N(O)C1N(/N=C/c2ccccc2OC)C(=S)SC1(C)C (stereo not given) | i | nt | i | i | nt | nt
CCOC(=O)c1ccc(-c2nnc(-c3ccc(Cl)cc3Cl)o2)cc1 | i | i | i | i | i | i
O=C(O)CCCCCN1C(=O)/C(=C\c2ccc(-c3ccc(Cl)cc3)o2)SC1=S | i | 105 | i | i | nt | 90
CCc1nc(-c2ccccc2)c2ccccn12 | i | 62 | i | i | i | i
CCSc1nnc(NC(=O)C(Cc2ccccc2)n2cccc2)s1 (stereo not given) | i | i | i | i | i | 64.5
CCOC(=O)c1sc2nc(NC(=O)COc3ccccc3)sc2c1C | i | 55.4 | i | i | i | i
CCn1c(=O)c2sccc2n2c(CCCC(=O)N3CCN(c4ccccn4)CC3)nnc12 | i | nt | i | i | nt | nt
O=C(CSc1nnc2scc(-c3ccccc3)n12)N1CCN(Cc2ccccc2)CC1 | i | i | i | i | i | 95

Assay outcomes (PubChem)
